Hit rate of the full screen: of about 1,000 compounds, about 200 (20%) were called active. Only a sample is shown. Potency and affinity values are given separately. Values without a mark were called inactive. Cut-off read from the data, not from the text of the source: active = inhibition above about 55%; inactive = the rest.
target: Dual specificity protein phosphatase 3 (Homo sapiens) (UniProt P51452); experiment: VHR1 phosphatase inhibitors, biochemical (AID 1878); conditions: recombinant VHR phosphatase, fluorogenic substrate; at 13.3 µM; stronger effect = higher value
Sequence (P51452 whole entry, looked up): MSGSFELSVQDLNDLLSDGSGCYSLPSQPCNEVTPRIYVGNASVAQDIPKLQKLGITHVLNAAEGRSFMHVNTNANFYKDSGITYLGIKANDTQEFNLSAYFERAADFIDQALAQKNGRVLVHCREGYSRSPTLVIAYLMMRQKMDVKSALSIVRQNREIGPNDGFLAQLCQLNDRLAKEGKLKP

Row | SMILES | inhibition
1 | CN(CCO)c1nc(N)c2c(N)nc3c(c2c1C#N)CC(=O)N3C1CCCC1 | 2.2%
2 | O=C(CN1CCCCC1)N/N=C/c1cccc(Cl)c1 | -9.7%
3 | Cc1ccc(CSc2nnc(-c3ccco3)n2N)cc1 | 3.5%
4 | CCC1CCCCN1C(=O)c1ccc(OC2CCN(C(=O)CCOC)CC2)cc1 (stereo not given) | -6.7%
5 | CCOc1cc2[nH]c(=S)n(Cc3ccc(C(=O)NCCCOC)cc3)c(=O)c2cc1OCC | 11.5%
6 | COc1ccc(C2=NN(C(=O)CCCC(=O)O)C(c3cn(-c4ccccc4)nc3-c3ccccc3)C2)cc1 (stereo not given) | 91.6% (active)
7 | Cc1ccccc1S(=O)(=O)Cc1ccc(C(=O)NCCCN2CCCC2)o1 | -7.1%
8 | COc1ccc(-c2ccnc3[nH]n(-c4ccccc4)c(=O)c23)cc1 | 7.3%
9 | O=C(Cn1c2ccccc2c(=O)c2ccccc21)N/N=C/c1cc([N+](=O)[O-])ccc1N1CCCCCC1 | 99.4% (active)
10 | O=C(CNS(=O)(=O)c1cccc(Br)c1)NCC1CCCCC1 | 11.2%
11 | Cn1c(=O)c2[nH]c(N3CCCCC3)nc2n(C)c1=O | 6.6%
12 | O=C(CCN1C(=O)/C(=C\C=C\c2ccccc2)SC1=S)Nc1ccc(C(=O)O)cc1 | 98.7% (active)
13 | CC1CCN(CCc2nc3cc(NC(=O)C(C)C)ccc3n2C)CC1 | 9.3%
14 | CCC(C)N(C(=O)c1csnn1)C(C(=O)NC1CCCC1)c1ccccc1F (stereo not given) | 10%
15 | COC(=O)CCCC(=O)N1CCC(n2nccc2NC(=O)CCOc2ccccc2)CC1 | 7.4%
16 | C=CCn1c(=O)c2c(nc3n2CCCN3Cc2ccccc2)n(C)c1=O | -4%
17 | Cc1ccc(S(=O)(=O)NC(CC(=O)NC2CCCC2)c2ccco2)cc1 (stereo not given) | 23.6%
18 | CCC(=O)N1c2ccc(S(=O)(=O)NCCc3ccc(C)cc3)cc2CC1C (stereo not given) | 7.9%
19 | CCn1c2ccccc2c2n[nH]c(=S)nc21 | -2.6%
20 | COc1cc(/C=C2/C(=O)NN(c3ccc(Cl)cc3)C2=O)cc(OC)c1O | 17.9%

Row | SMILES | inhibition
21 | COc1cc(CNc2ccc(N3CCOCC3)cc2)ccc1OCC(=O)NC(C)(C)C | 2.1%
22 | COc1cccc(N2CCN(c3ccc4nnc(CCC(=O)Nc5ccc(F)cc5F)n4n3)CC2)c1 | 6.6%
23 | CN(C)CCN(Cc1ccccc1)C(=O)C1CCN(c2ncnc3c2nc2n3CCCCC2)CC1 | -3.7%
24 | COCCCN(CC(=O)Nc1ccc(N2CCOCC2)cc1)S(=O)(=O)c1ccc(Cl)cc1 | -3.7%
25 | CCCCNC(=O)NNC(=O)C1CC1(c1ccccc1)c1ccccc1 (stereo not given) | 9.1%
26 | Cc1ccc(OCCCCN2CCCCC2)cc1 | 6.5%
27 | Cc1ccc(CN2CCN(Cc3cccc(C)n3)CC2CCO)cc1 (stereo not given) | 3.8%
28 | CC1CC(C)CN(CCCNC(=O)C2CCCN(S(=O)(=O)N3CC(C)CC(C)C3)C2)C1 (stereo not given) | 20.9%
29 | COc1cc(CNc2ccc(N3CCN(C(C)=O)CC3)cc2)ccc1OCc1ccc(F)cc1 | -8.4%
30 | CCOc1ccccc1NC(=O)Nc1cc(C(=O)O)ccc1C | -10.9%
31 | COC(=O)C1=NN(C(=O)c2ccccc2)C(O)(c2ccc([N+](=O)[O-])cc2)C1 (stereo not given) | -7.4%
32 | Cc1nc(C(C)NC(=O)c2ccc(OC3CCN(Cc4ccccn4)CC3)cc2)c(C)s1 (stereo not given) | -8.5%
33 | CCOC(=O)CCNC(=O)N1CCC(CCC(=O)NCc2ccc(F)cc2)CC1 | -0.1%
34 | CCC(C)NC(=O)c1ccc(CSCc2ccc(Cl)cc2)o1 (stereo not given) | -3.4%
35 | CN(CCO)CCOCCOc1cccc2ccccc12 | -15.7%
36 | CC(=O)c1ccc(NC(=O)c2ccc3nc(-c4ccco4)c(-c4ccco4)nc3c2)cc1 | 92.7% (active)
37 | Nn1c(SCC(=O)Nc2ccccc2F)nnc1C1CCCCC1 | 18.2%
38 | Cc1ccccc1NC(=O)c1cccc(NC(=O)c2ccco2)c1 | -9.7%
39 | NC(=O)c1ccc(NC(=O)CS(=O)(=O)c2cn(CC(=O)N3CCCC3)c3ccccc23)cc1 | -13.4%
40 | CSc1nsc2nc(=O)c(/C=C3\C(C)=Nc4ccccc43)c(N)n12 | 7.5%

Row | SMILES | inhibition
41 | Cc1ccccc1-n1c(SCC(=O)Nc2ccccc2Cl)nc2n[nH]c(C)c2c1=N | -7.4%
42 | Cc1ccc2[nH]c(CN3CCN(C)C(CCO)C3)c(C)c2c1 (stereo not given) | -2.5%
43 | CCOC(=O)C1(CCOc2ccccc2)CCN(CC(O)CO)CC1 (stereo not given) | -7.8%
44 | C/C(=N\NC(=O)CNC(=O)c1cccc(F)c1)c1ccc2ccccc2c1 | 1.1%
45 | CC1(c2ccc3ccccc3c2)NC(=O)NC1=O (stereo not given) | -8.8%
46 | CCOc1cc(/C=C(\C#N)C(=O)Nc2cccc(C(=O)O)c2)ccc1OCc1ccccc1Cl | 94.8% (active)
47 | CN(C)CCN(CC1CCCN(Cc2ccccc2F)C1)C(=O)Cc1ccccc1F (stereo not given) | -15.2%
48 | CC1CCC(NCCNC(=O)c2ccco2)CC1 (stereo not given) | -9.5%
49 | OCCC1CN(Cc2ccc(F)cc2)CCN1CCc1ccccc1 (stereo not given) | -5.4%
50 | Cc1ccc(-c2nc3ccccc3s2)cc1NC(=O)c1cc(-n2cnnc2)ccc1Cl | 63.4% (active)
51 | COc1ccc(OCC(O)CN(CC(O)COc2ccc(OC)cc2)c2cccc(O)c2)cc1 (stereo not given) | 3.9%
52 | CCOc1ccc(N(C)C(=O)CCc2nnc3ccc(N4CCOCC4)nn23)cc1 | -3.3%
53 | N#C/C(=C\c1ccc(OCc2ccc(Cl)cc2)cc1)C(=O)Nc1cccc(C(=O)O)c1 | 84.9% (active)
54 | O=C(O)CCN1C(=O)/C(=C2\C(=O)N(Cc3ccc(F)cc3)c3ccccc32)SC1=S | 92.9% (active)
55 | COc1ccc(CNCC(O)(c2ccccc2)c2ccc(F)cc2)cc1OC (stereo not given) | 13%
56 | C[C@]12CCC3=C4CCC(=O)C=C4CC[C@H]3C1CC[C@@H]2O (stereo not given in full) | 14.2%
57 | CC1=CC(=O)c2c(O)ccc(O)c2C1=O | 65.2% (active)
58 | Cc1ccc(N(C(=O)c2snc(C(N)=O)c2N)C(CC(C)C)C(=O)NC2CCCC2)cc1 (stereo not given) | 0.9%
59 | O=C(NCc1c(O)ccc2ccccc12)c1ccccc1 | 2.1%
60 | OCCC1CCCCN1CC(O)COCc1ccc(Cl)cc1 (stereo not given) | -7.1%
